From PubChem BioAssay
Where “and” joins values, the source holds several entries; their conditions need not be identical. Equal values may be shown once. Records with an inconclusive call do not appear. Calls of active or inactive are those of the source.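 How the source made its calls, unless noted: active means normalized viability below 100% at a tested concentration; inactive means the rest.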

Experiments:
[1] = growth inhibition of DIPG cells – cell-based, MIPE4.0 library, CellTiter-Glo luminescence, qHTS (AID 1347066; cut-off not given, nearly all actives have AC50 up to about 30 µM;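 further: cells exposed to compound for 48 hours before readout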); settings: SU-DIPG-VI viability, CellTiter-Glo ATP luminescence
[2] = target: NAD(+) hydrolase SARM1 (Homo sapiens) (UniProt Q6SZW1); experiment: blocking NAD cleavage by SARM1 SAM-TIR – cell lysate, NAD-Glo luminescence (AID 1508614;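 active means compound whose remaining NAD level is above about 45 nM, limit read from the data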); settings: SAM-TIR HEK293T lysate NADase, at 1 µM, stronger effect = higher value
Sequence of NAD(+) hydrolase SARM1 (Homo sapiens) (Q6SZW1 whole entry, looked up): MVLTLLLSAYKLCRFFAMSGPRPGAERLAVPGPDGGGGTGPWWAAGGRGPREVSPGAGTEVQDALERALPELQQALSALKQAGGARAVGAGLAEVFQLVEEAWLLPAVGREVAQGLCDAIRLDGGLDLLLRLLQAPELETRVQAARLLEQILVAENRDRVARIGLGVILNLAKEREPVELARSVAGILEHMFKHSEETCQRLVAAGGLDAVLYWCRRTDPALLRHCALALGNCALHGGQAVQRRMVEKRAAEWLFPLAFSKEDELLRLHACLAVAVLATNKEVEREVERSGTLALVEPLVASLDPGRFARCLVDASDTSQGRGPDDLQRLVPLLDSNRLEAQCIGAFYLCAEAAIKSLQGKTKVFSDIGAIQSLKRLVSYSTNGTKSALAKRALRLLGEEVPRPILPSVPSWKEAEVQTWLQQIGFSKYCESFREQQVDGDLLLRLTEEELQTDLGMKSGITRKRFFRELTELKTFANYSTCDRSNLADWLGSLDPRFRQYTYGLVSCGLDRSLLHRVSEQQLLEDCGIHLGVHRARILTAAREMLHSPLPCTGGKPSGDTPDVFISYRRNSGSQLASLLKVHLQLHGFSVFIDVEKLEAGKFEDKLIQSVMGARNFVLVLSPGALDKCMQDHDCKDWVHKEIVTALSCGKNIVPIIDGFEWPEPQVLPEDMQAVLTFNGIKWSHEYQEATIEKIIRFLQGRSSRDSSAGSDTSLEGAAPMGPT

[3] = JHH-DIPG-1 glioma cell viability, MIPE5.0 library, CellTiter-Glo luminescence, qHTS (AID 1347067; cut-off not given, nearly all actives have AC50 up to about 26 µM;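 further: cells exposed to compound for 48 hours before readout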); settings: JHH-DIPG-1 glioma viability, CellTiter-Glo ATP luminescence
[4] = growth inhibition of DIPG cells – cell-based, MIPE5.0 library, qHTS (AID 1347068; cut-off not given, nearly all actives have IC50 up to about 30 µM); settings: SU-DIPG-XXV viability
[5] = liver-stage malaria parasite load reduction – cell-based, known kinase inhibitor set, luminescence, hepatoma host viability (AID 624392; call rule not given here;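 further: infected cells incubated roughly two days before readout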); settings: Plasmodium liver stage in hepatoma cells, luciferase luminescence, concentration not given here; liver cell % of control: measured here: host liver cell viability; parasite % of control: stronger effect = lower value
[6] = viability loss in pontine glioma line – cell-based, SU-DIPG-XXV, MIPE5.0, CellTiter-Glo, qHTS, dose response (AID 1347065; cut-off not given, nearly all actives have AC50 up to about 26 µM;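 further: cells exposed to compound for 48 hours before ATP readout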); settings: CellTiter-Glo ATP luminescence
[7] = viability loss with induced miR-34 in A549 – imaging, A549 dox-inducible miR-34, nuclei and caspase counts, primary screen (AID 1347080;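 active means compounds whose cell count with miR-34 switched on is under 0.7 times the count with it off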); settings: A549 miR-34 inducible, Hoechst nuclei count, 48 h
[8] = compounds altering HSF1 focus formation in cells – imaging, Selleck Cancer Library (AID 1347162; in the data active means plate-normalised HSF1 focus index below about 0.46); settings: human cells, HSF1 nuclear foci imaging, at 10 µM; SSMD: measured here: HSF1 foci SSMD mean; cell count: measured here: cell number; plate-normalised HSF1 focus index: stronger effect = lower value
[9] = MELAS cybrid and Rieske KO viability enhancers – cell-based, MELAS cybrids, Rieske KO mouse fibroblasts, CellTiter-Glo, primary screen (AID 1508586;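 active means mean z-score across replicates of 1.96 or higher in either the MELAS or the Rieske mutant cell line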;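 further: z relative to plate mean and SD of compound and empty wells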); settings: low glucose
[10] = drug combination growth inhibition, ovarian cancer – cell-based, oncology-focused library, rucaparib conditional, profiling panel (AID 1508598); settings: patient-derived ovarian cancer cells, CellTiter-Glo viability, 144 h, stronger effect = lower value

CC(C)OC(=O)CCC/C=C\C[C@@H]1[C@@H](/C=C/[C@@H](O)COc2cccc(C(F)(F)F)c2)[C@H](O)C[C@@H]1O
AC50 [1]: 23.5 µM (active)
remaining NAD [2]: 10 nM (inactive)

COc1ccc2c(c1)C(c1ccc(F)cc1)=C(CN1CCCC1)CO2
outcome [3]: inactive
outcome [4]: inactive

S=C(NCc1ccc2c(c1)OCO2)N1CCN(c2ncnc3c2oc2ccccc23)CC1
liver cell % of control [5]: 79.8% and 74.8% and 83.5%
parasite % of control [5]: 3.34% (inactive) and 4.31% (inactive) and 22.8% (inactive)
AC50 [6]: 18.6 µM (active)
fold change ([7]; stronger effect = lower value, cell number ratio, induced over uninduced): 0.868 (inactive)
fold change ([7]; measured here: relative caspase fold change +Dox/-Dox): 1.07
cell count ([7]; measured here: total cells with miR-34 induction, stronger effect = lower value): 3980
cell count ([7]; measured here: total cells without miR-34 induction): 4580
SSMD [8]: 2.08
cell count [8]: 7510
plate-normalised HSF1 focus index [8]: 1.08 (inactive)
z-score ([9]; MELAS cybrid survival, CellTiter-Glo 48 h, stronger effect = higher value): -0.551 (inactive)
z-score ([9]; Rieske KO mouse fibroblast survival, CellTiter-Glo 72 h): 0.864
viability ([10]; at 0.000305 µM, OCI-C5x cells, with rucaparib 10 µM, 100% = cells with rucaparib alone): 112% (inactive)
viability ([10]; at 0.000305 µM, OCI-C5x cells, without rucaparib): 101% (inactive)
viability ([10]; at 0.000305 µM, OCI-P5x cells, with rucaparib 20 µM, 100% = cells with rucaparib alone): 89.7% (active)
viability ([10]; at 0.000305 µM, OCI-P5x cells, without rucaparib): 92.1% (active)
viability ([10]; at 0.00122 µM, OCI-C5x cells, with rucaparib 10 µM, 100% = cells with rucaparib alone): 117% (inactive)
viability ([10]; at 0.00122 µM, OCI-C5x cells, without rucaparib): 100% (inactive)
viability ([10]; at 0.00122 µM, OCI-P5x cells, with rucaparib 20 µM, 100% = cells with rucaparib alone): 96.6% (active)
viability ([10]; at 0.00122 µM, OCI-P5x cells, without rucaparib): 98.2% (active)
viability ([10]; at 0.00488 µM, OCI-C5x cells, with rucaparib 10 µM, 100% = cells with rucaparib alone): 109% (inactive)
viability ([10]; at 0.00488 µM, OCI-C5x cells, without rucaparib): 104% (inactive)
viability ([10]; at 0.00488 µM, OCI-P5x cells, with rucaparib 20 µM, 100% = cells with rucaparib alone): 97.2% (active)
viability ([10]; at 0.00488 µM, OCI-P5x cells, without rucaparib): 95.2% (active)
viability ([10]; at 0.0195 µM, OCI-C5x cells, with rucaparib 10 µM, 100% = cells with rucaparib alone): 105% (inactive)
viability ([10]; at 0.0195 µM, OCI-C5x cells, without rucaparib): 98.9% (active)
viability ([10]; at 0.0195 µM, OCI-P5x cells, with rucaparib 20 µM, 100% = cells with rucaparib alone): 109% (inactive)
viability ([10]; at 0.0195 µM, OCI-P5x cells, without rucaparib): 105% (inactive)
viability ([10]; at 0.0781 µM, OCI-C5x cells, with rucaparib 10 µM, 100% = cells with rucaparib alone): 115% (inactive)
viability ([10]; at 0.0781 µM, OCI-C5x cells, without rucaparib): 111% (inactive)
viability ([10]; at 0.0781 µM, OCI-P5x cells, with rucaparib 20 µM, 100% = cells with rucaparib alone): 110% (inactive)
viability ([10]; at 0.0781 µM, OCI-P5x cells, without rucaparib): 101% (inactive)
viability ([10]; at 0.313 µM, OCI-C5x cells, with rucaparib 10 µM, 100% = cells with rucaparib alone): 110% (inactive)
viability ([10]; at 0.313 µM, OCI-C5x cells, without rucaparib): 111% (inactive)
viability ([10]; at 0.313 µM, OCI-P5x cells, with rucaparib 20 µM, 100% = cells with rucaparib alone): 105% (inactive)
viability ([10]; at 0.313 µM, OCI-P5x cells, without rucaparib): 104% (inactive)
viability ([10]; at 1.25 µM, OCI-C5x cells, with rucaparib 10 µM, 100% = cells with rucaparib alone): 118% (inactive)
viability ([10]; at 1.25 µM, OCI-C5x cells, without rucaparib): 107% (inactive)
viability ([10]; at 1.25 µM, OCI-P5x cells, with rucaparib 20 µM, 100% = cells with rucaparib alone): 103% (inactive)
viability ([10]; at 1.25 µM, OCI-P5x cells, without rucaparib): 103% (inactive)
viability ([10]; at 5 µM, OCI-C5x cells, with rucaparib 10 µM, 100% = cells with rucaparib alone): 128% (inactive)
viability ([10]; at 5 µM, OCI-C5x cells, without rucaparib): 129% (inactive)
viability ([10]; at 5 µM, OCI-P5x cells, with rucaparib 20 µM, 100% = cells with rucaparib alone): 101% (inactive)
viability ([10]; at 5 µM, OCI-P5x cells, without rucaparib): 101% (inactive)

N#CN1CCC[C@@H](n2nc(-c3ccc(Oc4ccc(F)cc4F)cc3)c(C(N)=O)c2N)C1
outcome [3]: inactive
outcome [4]: inactive

O=C(Nc1cccc(Br)c1)c1cccc(S(=O)(=O)N2CCCCCC2)c1
outcome [1]: inactive

CC(C)C(=O)Nc1ncc(-c2cc(C(F)F)nn2-c2c(Cl)cccc2Cl)s1
liver cell % of control [5]: 78% and 87.1% and 89.1%
parasite % of control [5]: 2.64% (inactive) and 20.3% (inactive) and 36.7% (inactive)
outcome [1]: inactive

O=C(Nc1cccnc1)c1cc(-c2ccnc(F)c2)ccc1OCc1ccccc1
AC50 [3]: 18.6 µM (active)

CN(CCO)C1CCN(c2ccc(Nc3ncc4c5ccnc(F)c5n(C5CCCC5)c4n3)nc2)CC1
outcome [4]: inactive

CCNC(=O)Nc1ncc(-c2cc(-c3c(C)cc(OC)cc3C)nc(-c3cnccn3)n2)s1
outcome [3]: inactive
outcome [4]: inactive

CC/C(=C(/c1ccc(/C=C/C(=O)O)cc1)c1ccc2[nH]ncc2c1)c1ccc(F)cc1Cl
AC50 [3]: 26.3 µM (active)

COCC(=O)NC/C=C/c1ccc2ncnc(Nc3ccc(Oc4ccc(C)nc4)c(C)c3)c2c1
outcome [3]: inactive

O=C(C(c1ccccc1)c1ccccc1)N1CCN(CC(O)COc2cccc3ncccc23)CC1 (stereo unspecified)
outcome [4]: inactive
